In PubChem BioAssay AID2289 (National Center for Advancing Translational Sciences (NCATS), 2010) one finds Potency data, which are given here for 108 compounds.

Out of some 340,000 compounds screened, about 3,300 (0.97%) were called active. Inconclusive results (about 9%) are left out. The call rests on the fitted dose curve; in most records, active means well fitted inhibition curve with a large enough effect; inconclusive means small, poorly fitted or top-dose-only effect, or effect the other way; inactive means flat fitted curve, though single readings scatter. The list shows a part of the results.
Potency means the concentration at half of the fitted maximal effect.

This experiment in a line: qHTS Assay for Modulators of miRNAs and/or Inhibitors of miR-21. Further: nearly all actives have a fitted effect of over 55% in size. Particulars: HeLa miR-21-FLuc reporter, luciferase luminescence, 48 h; actives lower the signal. The method, boiled down:
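HeLa cells endogenously expressing miR-21, stably carrying CMV-driven firefly luciferase with a downstream miR-21 binding site, 2000 cells/well. Titrations up to approximately 40 uM, 48 hours; luciferase luminescence read.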
On the technique in general: In qHTS, concentration-response curves come from the screen itself.
On to `Cn1cc(C(=O)Nc2ccc3c(c2)CCC3)cn1`, for which the Potency is 7.36 µM (active).

For the compound `CCc1cc(CNC(=O)CCc2nnc(CCCc3ccccc3)o2)on1`, the Potency is 7.36 µM (active). As for `CC(C)Oc1ccc2c(=O)c(-c3ccccc3)coc2c1`, the Potency was 0.464 µM (active). On to `Cc1nc(SCc2ccccc2)nc2c1CCC2`, for which the Potency was 5.85 µM (active). To `O=C(O)c1cc(N/N=C/c2c(O)ccc3ccccc23)ccc1Cl` belongs 2.07 µM (active); to `COc1ccc(-c2nnc(-c3ccc(C)cc3)o2)cc1`, 2.07 µM (active); to `NC(=O)c1cnn(-c2ccc3ccccc3c2)c1N`, 16.5 µM (active).

For `COc1ccc(Nc2oc(-c3ccccc3)nc2C#N)cc1`, the Potency is 1.85 µM (active). In the case of `CC(=O)c1ccc(NC(=O)/C(Cl)=C/c2ccccc2)cc1` it was 5.21 µM (active). To `Cc1cc2nc(N)sc2cc1[N+](=O)[O-]` belongs 14.7 µM (active). In the case of `CNC(=O)/C(C#N)=C/c1ccc(-c2ccc(Cl)cc2)o1` it was 4.14 µM (active).

Turning to `Cc1ccc(S(=O)(=O)Oc2cccc(/C=N/Nc3ccc(C(=O)O)cc3)c2)cc1`, the Potency is 13.1 µM (active). Consider `Cc1cccc(-n2cnc(C(=O)NC3CCCCCC3)c2)n1`, for which the Potency was 3.69 µM (active). To `Cc1ccc(C(=O)Cn2nnc3ccccc32)cc1C` belongs 1.31 µM (active). To `COc1ccc(C2=NN(S(C)(=O)=O)C(c3ccc4nccnc4c3)C2)cc1` (stereo not drawn) belongs 7.36 µM (active); to `O=c1[nH]cnc2scc(-c3ccc(-c4ccccc4)cc3)c12`, 0.521 µM (active); to `O=C(NC12CC3CC(CC(C3)C1)C2)c1ccc(-c2ccc(Br)cc2)o1`, 7.36 µM (active). In the case of `c1ccc(Nc2nnc(-c3cccnc3)s2)cc1` it was 0.261 µM (active). As for `CCN1CCN(c2ccc(NC(=O)c3ccccc3F)cc2Cl)CC1`, the Potency was 2.93 µM (active). Consider `CCS(=O)(=O)N1Cc2ccccc2CC1C(=O)Nc1nccs1` (stereo not drawn), for which the Potency is 14.7 µM (active). In the case of `COc1ccc(Cl)c2c1[nH]c1nc(SCc3ccccn3)nnc12` it was 1.65 µM (active); in that of `N=c1cc(C2(O)CCCCC2)n2c(nc3ccccc32)s1`, 0.185 µM (active). As to `Nc1ccc2oc3ccc(N)cc3c(=O)c2c1`, the Potency was 3.69 µM (active). In the case of `O=C(NC1CCCC1)c1cc(-c2ccc(Cl)cc2)on1` it was 1.65 µM (active); in that of `NC(=O)c1ccc(NC(=O)c2cnc3ccccc3n2)cc1`, 7.36 µM (active). In the case of `O=C(CCCc1ccccc1)c1ccccc1` it was 2.07 µM (active); in that of `Cc1ccc(-n2c(C)c(C)c3c(NCCO)ncnc32)cc1`, 13.1 µM (active); in that of `CSc1ccc(CNC(=O)c2ccc(NC(=O)c3nsc4ccccc34)cc2)cc1`, 0.585 µM (active). In the case of `C=CCN=c1scc(C)n1/N=C/c1ccc(O)c(O)c1` it was 11.7 µM (active); in that of `Cc1csc2nc(CSc3nc4ccccc4o3)c(Br)n12`, 4.65 µM (active); in that of `Cc1ccccc1Cn1nnc(-c2ccc3c(c2)OCO3)n1`, 16.5 µM (active). As for `COc1cccc2[nH]c(=O)c(-c3ccccc3)cc12`, the Potency was 1.65 µM (active).

Regarding `Cc1ccc(NC(=O)CC2CCCC2)c(Br)c1`, the Potency was 14.7 µM (active). To `CC(=O)c1sc(NCc2ccc(C)cc2)nc1C` belongs 5.21 µM (active). In the case of `Cc1ccc(-c2cc3nc(C)cc(C)n3n2)cc1` it was 3.69 µM (active); in that of `O=C(COc1ccc(Cl)cc1)Nc1ccc(-c2nc3cc(Cl)ccc3o2)c(O)c1`, 7.36 µM (active); in that of `CC(=O)c1sc(N/N=C\c2ccc(Br)cc2)nc1C`, 5.21 µM (active). In the case of `COc1ccc(CCNc2ncccc2C#N)cc1OC` it was 6.56 µM (active); in that of `Cc1cc(C)n2nc(-c3cccc(Br)c3)cc2n1`, 3.29 µM (active). As for `CCN(CC)c1ccc(-c2nc3cnccc3n2C)cc1`, the Potency is 3.69 µM (active). In the case of `CCOC(=O)N/N=C/c1c(C)nn(-c2ccccc2Cl)c1Cl` it was 7.36 µM (active). To `COC(=O)c1ccc(N=NNc2ccc(C(=O)OC)cc2)cc1` belongs 0.208 µM (active); to `c1csc(-c2nn3c(C4COc5ccccc5O4)nnc3s2)c1` (stereo not drawn), 16.5 µM (active). In the case of `O=C(O)c1cc(N/N=C/C=C/c2ccccc2)ccc1Cl` it was 0.826 µM (active); in that of `CCn1c(SCc2nc3ccccc3s2)nnc1-c1ccccc1`, 16.5 µM (active). For `O=C1/C(=C\c2ccc(O)c(O)c2)N=C2CCCCCN12`, the Potency was 14.7 µM (active).

Turning to `COc1ccc(C(=O)/C=C/Nc2cc(C)on2)cc1`, the Potency was 2.93 µM (active). To `c1ccc2c(c1)oc1c(N3CCOCC3)ncnc12` belongs 16.5 µM (active). To `COCCCNC(=O)c1ccc(NC(=O)c2nsc3ccccc23)cc1` belongs 3.69 µM (active). In the case of `CCN1CCN(c2ncnc3c2cnn3-c2ccc(C)c(C)c2)CC1` it was 1.65 µM (active); in that of `O=C(O)c1cccc(N/N=C/c2ccc(OC(F)(F)F)cc2)c1`, 0.0521 µM (active); in that of `CC1CCC/C(=C\Nc2ccc(O)cc2)C1=O` (stereo not drawn), 10.4 µM (active). As for `CCOC(=O)N/N=C/C(Cl)=C/c1ccccc1`, the Potency was 10.4 µM (active). Consider `N#Cc1c(-n2ncnc2-c2ccc(F)cc2)sc2c1CCCCC2`, for which the Potency was 3.69 µM (active). In the case of `O=C(OCc1ccccc1F)c1ccc2c(c1)OCCO2` it was 18.5 µM (active); in that of `O=C(Nc1ncccc1Cl)C1COc2ccccc2O1` (stereo not drawn), 4.65 µM (active); in that of `Cc1ccc(NC(=O)CNCc2cccs2)c(Br)c1`, 14.7 µM (active).

On to `CN(C)/C=C/C(=O)c1cnc(-c2ccccc2Cl)s1`, for which the Potency was 18.5 µM (active). To `Cc1ccoc1C(=O)Nc1cccc(Oc2ccccc2)c1` belongs 3.29 µM (active).

For the compound `COc1ccc(Cn2c(C3CC3)nc3ccc(NC(C)=O)cc3c2=O)cc1`, the Potency is 3.29 µM (active). To `COc1ccc(Nc2nc(N)nc(CSC(=S)N3CCCCC3)n2)cc1` belongs 14.7 µM (active). For the compound `O=S(=O)(Cc1cc(-c2ccc(Cl)cc2)no1)c1ccccc1`, the Potency was 4.65 µM (active). In the case of `COc1ccc(-c2nnc(-c3ccc(F)cc3)o2)cc1` it was 1.04 µM (active). Turning to `Cc1ccc(COc2ccc3c(c2)OCO3)cc1`, the Potency is 3.69 µM (active).

For `Cc1nn(-c2cccc(C(F)(F)F)c2)c(Cl)c1/C=N/Nc1cccc(C(=O)O)c1`, the Potency is 0.104 µM (active). In the case of `O=C(CC1NCCc2ccccc21)Nc1cccc(Cl)c1` (stereo not drawn) it was 16.5 µM (active); in that of `COc1ccccc1C(=O)OCc1cc(=O)n2nc(C3CC3)sc2n1`, 13.1 µM (active); in that of `CC(=O)/C=C(\C)N=Nc1c(O)[nH]c2ccccc12`, 18.5 µM (active). In the case of `CC(C)N1CCC(=NNC(=O)c2cccs2)CC1` it was 6.56 µM (active); in that of `O=C(NNC(=S)Nc1ccccc1)c1ccc2ncccc2c1`, 8.26 µM (active). To `COc1ccccc1-c1cc(C(=O)NC2CCCC2)no1` belongs 14.7 µM (active); to `Cc1c(-c2nsc(NC(=O)c3cccs3)n2)nnn1-c1ccc(Br)cc1`, 1.85 µM (active); to `C=CCn1c(NCc2ccc3c(c2)OCO3)nc2ccccc21`, 9.27 µM (active).

Take `O=C(NN=C1CCCC1)c1cccs1`: the Potency was 1.65 µM (active). In the case of `COc1ccc(NC(=O)c2ccc(Br)o2)cc1` it was 4.14 µM (active).

For the compound `Nc1ccc(O)c2c(=O)cc(-c3ccccc3Cl)oc12`, the Potency was 3.29 µM (active). Take `COc1cc(Cl)ccc1OCc1cc(C(=O)N(C)CC2CCCCO2)no1` (stereo not drawn): the Potency was 10.4 µM (active). To `CCCn1ncc2c(Nc3ccc(C)c(C)c3)ncnc21` belongs 4.65 µM (active); to `O=C(/C=C/c1ccco1)Nc1ccc(N2CCCC2)cc1`, 1.65 µM (active); to `Cc1ccc(C(=O)Cn2cnc3ccccc3c2=O)cc1`, 5.85 µM (active). In the case of `COc1ccc(C2=NN(S(C)(=O)=O)C(c3cccs3)C2)cc1` (stereo not drawn) it was 2.61 µM (active). In the case of `CCCNC(=O)/C=C/c1ccc(C(C)C)cc1` it was 16.5 µM (active). Regarding `CC(C)(CO)NC(=O)c1ccc2c(c1)C(=O)c1ccccc1-2`, the Potency was 5.21 µM (active). In the case of `Nc1c(-c2nc(-c3cccs3)no2)nnn1-c1cccc(F)c1` it was 0.208 µM (active); in that of `O=C(c1ccccc1)c1c(O)nc(-c2ccccc2)n(-c2ccccc2)c1=O`, 13.1 µM (active).

Take `CC1CCN(C(=O)Cn2nnc(-c3cccs3)n2)CC1`: the Potency was 7.36 µM (active). To `CCOc1ccc(N=Nc2c(N)[nH][nH]c2=O)cc1` belongs 2.93 µM (active); to `O=C(COc1ccccc1Cl)Nc1cccnc1`, 6.56 µM (active); to `COc1ccc(C2=NN(C(C#N)c3ccc(OC)cc3)C(c3ccccc3)C2)cc1` (stereo not drawn), 2.33 µM (active).

Take `Cc1cccc2c1-c1sc(C(=O)Nc3ccccc3C(N)=O)cc1CO2`: the Potency was 0.165 µM (active). To `Oc1cccc(-c2nc3ccc4ccccc4c3c3c2CCC3)c1` belongs 5.21 µM (active); to `Cc1ccc(Nc2c(-c3ccc(N4CCOCC4)cc3)nc3cnccn23)cc1`, 7.36 µM (active); to `c1ccc(-c2ccc(-c3ccccn3)s2)nc1`, 0.736 µM (active). Take `C#Cc1cccc(NC(=O)c2ccc(Cl)cc2Cl)c1`: the Potency was 1.17 µM (active). In the case of `CCc1ccc(OCc2ccc(C(=O)OC)o2)cc1` it was 5.21 µM (active). To `O=C(O)c1cc(N/N=C/c2cccc3ccccc23)ccc1Cl` belongs 3.29 µM (active); to `COC(=O)c1ccc(COc2ccc3c(c2)CCC3)o1`, 5.21 µM (active); to `COc1cc(SC)ccc1C(=O)Nc1ccc(C)cc1C`, 1.85 µM (active). In the case of `Oc1ccc(-c2cn3ccccc3n2)cc1O` it was 3.29 µM (active). On to `Cc1ccc(/C=N/Nc2ccc(Cl)c(C(=O)O)c2)s1`, for which the Potency was 0.165 µM (active). In the case of `Cc1cccc(-n2ncc3c(NCCCn4ccnc4)ncnc32)c1` it was 10.4 µM (active).

Take `Cc1cccc(N/N=C/c2ccccc2O)c1`: the Potency was 10.4 µM (active). To `O=c1[nH]c2ccccc2nc1/C=C/c1ccccc1` belongs 2.33 µM (active); to `CCOC(=O)c1c(C)oc2c1c(C(c1ccncc1)N1CCOCC1)c(O)c1ccccc12` (stereo not drawn), 16.5 µM (active); to `CCc1ccc(OCC(=O)N2CCc3ccccc32)cc1`, 4.65 µM (active).

Turning to `Cc1ccc(OCC(=O)Nc2ccccc2[N+](=O)[O-])c(Br)c1`, the Potency is 1.31 µM (active).

With `Cc1nonc1C1CCCN1C(=O)c1cc(COc2ccc(F)cc2F)on1` (stereo not drawn), the Potency is 4.14 µM (active).

Consider `COc1cccc2cc(-c3nnc(Nc4ccccc4C)s3)c(=O)oc12`, for which the Potency is 0.736 µM (active).
